The list is not random: actives were taken first. Their share in the collection is about 7.8%.
PostGolgi ctrl: inhibits growth of the yeast control strain; efflux-deficient yeast background strain, growth absorbance A615, 16 h; inhibition, % at 10 µM; 98,000 tested, 5% active
Cav32 inh: blocks human Cav3.2 T-type calcium channel | 100,000 tested, 4% active | O95180 | Cav3.2-expressing cells, Fluo-4 calcium fluorescence FDSS; stronger effect = lower value | B-score at 10 µM;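 active = single-dose well whose peak fluorescence ratio is a statistical outlier from its plate by either plate-standardised score or position-corrected B-score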
sEH inhibitor: blocks human soluble epoxide hydrolase activity. P34913. recombinant human sEH enzymatic activity assay. 91,000 tested, 0.34% active. inhibition, % at 2 µM. AID 707; in the data active = inhibition above about 80%
PostGolgi yeast: growth inhibition of a yeast mutant, post-Golgi transport screen. post-Golgi transport phenotypic cell assay. inhibition, % at 10 µM. 98,000 tested, 0.9% active;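 also: yeast cells grown in 1536-well plates; yeast grown about 18 h at 30C before absorbance read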
sEH act: increases human soluble epoxide hydrolase activity; purified human sEH enzymatic activity, activator screen; activation, % at 2 µM; 91,000 tested, 0.04% active; AID 717; in the data active = activation above about 37%
* marks the source's active call; other numbers are inactive results; · = no result given. Rule as the data show it, unless noted: active = inhibition above about 30%; inactive = the rest.

SMILES	PostGolgi ctrl	Cav32 inh	sEH inhibitor	PostGolgi yeast	sEH act
Cc1cccc(NCN2C(=O)c3ccccc3C2=O)c1	0.3	0.715	5.3	5.8	-6.0
CCN1C(=O)C(C(=O)Nc2ccc(OC)cc2)C2CC1(C)Oc1ccccc12 (centres undefined)	15.9	-2.3	7.3	-3.8	-2.6
COc1ccc(-c2noc(CCC(=O)NCCN(C)Cc3ccccc3)n2)cc1	2.6	0.812	7.2	1.4	-8.8
CCC(C)(C)n1nnnc1C(c1cc(OC)ccc1OC)N1CCC(C(N)=O)CC1 (centres undefined)	·	0.709	-6.5	·	6.4
CCC(Oc1ccccc1)C(=O)Nc1ccccc1OC (centres undefined)	31.1*	-0.464	-4.0	-1.1	2.7
COc1ccc(C(CC(=O)NCCCN2CCOCC2)NS(=O)(=O)c2ccc(C)cc2)cc1 (centres undefined)	1.7	·	-3.8	5.5	4.1
CCOC(=O)Cn1ncc(-c2ccccc2)c1N	2.7	0.0839	-1.1	3.1	-4.3
CCCCNC(=O)C(C#N)c1nc2ccccc2nc1N1CCN(c2ccccc2F)CC1 (centres undefined)	12.9	-7.54*	0.8	-2.2	-1.1
O=C(NCc1ccccn1)C1CCCN(S(=O)(=O)c2cccc3nsnc23)C1 (centres undefined)	13.2	1.01	-9.4	14.0	10.0
O=C(NC1CCCC1)C(c1ccsc1)N(Cc1ccco1)C(=O)Cc1cccs1 (centres undefined)	21.5	-6.91*	3.5	-6.8	-3.6
Cc1ccc(Cl)cc1N1CCN(Cc2nnnn2C2CCCCC2)CC1	57.5*	-5.22*	-7.4	5.1	7.7
CCOC(=O)Nc1c(C)n(C)n(-c2ccccc2)c1=O	·	0.573	·	·	·
CC(C)=C1C2CCC1C1C(=O)N(NC(=O)COc3ccc(C(C)(C)C)cc3)C(=O)C21 (centres undefined)	25.4	-8.37*	0.5	-8.0	2.7
Cc1ccccc1CSCCNC(=O)CSCc1ccc([N+](=O)[O-])cc1	22.7	·	13.1	-5.3	-13.8
CCN(CC)S(=O)(=O)c1cccc(S(=O)(=O)N2CCCCC2)c1	-0.2	-0.0141	7.5	9.8	-6.8
Cc1nn(-c2nc3ccccc3n2Cc2ccccc2)c2c1C(=O)CC(C)(C)C2	25.7	-4.97*	7.2	-11.5	-6.0
CCCSc1nc(N2CCOCC2)c2c(c1C#N)CCCC2	28.4	-6.56*	8.8	-9.5	-9.1
CC(C)CC(CO)N1CCN(C(=O)c2cccc(Cl)c2)CCC1=O (centres undefined)	·	-0.125	·	·	·
O=C(Nc1ccccc1)N1CC=C(c2ccc(F)cc2)CC1	11.7	-4.55*	25.9	-7.2	-22.1
COc1ccc(NC(=O)CSc2nc3ncccc3[nH]2)cc1OC	0.4	-0.354	-2.5	2.3	1.6
CCCc1nnc(NC(=O)C(CC)OC(=O)c2cc(C)nc3ccccc23)s1 (centres undefined)	13.9	-4.32*	-2.9	7.8	3.5
CCN1C(=O)N(C)C2(c3ccccc3)N(C)C(=O)N(C)C12c1ccccc1 (centres undefined)	1.6	0.48	0.3	-7.3	-2.0
Cc1ccnc(NC(=O)C23CC4CC(CC(C4)C2)C3)c1	10.0	-6.1*	-2.9	-1.7	2.7
Cc1ccnc(NS(=O)(=O)c2ccc(NS(=O)(=O)Cc3ccccc3)cc2)n1	2.6	0.626	10.7	-3.3	-7.5
CCC(C)Sc1nc2c(c(=O)[nH]c(=O)n2C)n1Cc1ccc(Cl)cc1 (centres undefined)	46.3*	-2.85	·	5.7	·
SMILES	PostGolgi ctrl	Cav32 inh	sEH inhibitor	PostGolgi yeast	sEH act
COc1ccc(CNC(=O)c2noc3c2CCCC3)cc1	5.7	-5.45*	0.8	-3.0	-0.4
CCCOc1ccc(N2C(=O)CC(N(CCc3ccc(OC)cc3)C(=O)c3cccc(F)c3)C2=O)cc1 (centres undefined)	8.7	-4.58*	-6.4	-16.4	10.0
CON(C)c1nc(NCC(C)C)nc(OCC#N)n1	1.9	0.359	-1.7	1.1	2.5
CC(c1nnc(SCC(=O)NC(=O)NCc2ccco2)n1-c1ccc(Cl)cc1)N(C)C (centres undefined)	3.5	0.199	·	6.6	·
Cc1ccc(C(=O)Nc2ccon2)cc1S(=O)(=O)N1CCCC1	11.5	0.137	5.4	4.2	-3.6
Nc1ccc2oc(-c3cc(Br)ccc3Cl)nc2c1	20.1	0.818	-5.2	6.5	6.9
COc1ccc(CCn2c(C)c(C(C)=O)c3cc(OC(=O)c4ccco4)ccc32)cc1OC	20.9	1.74	-3.0	7.9	3.8
CCC(Oc1ccccc1)C(=O)Nc1nnc(C)s1 (centres undefined)	31.0*	0.093	0.9	11.3	2.7
CN(C)c1ccc(C(C(=O)NC(C)(C)C)N(C(=O)c2csnn2)C2CC2)cc1 (centres undefined)	1.9	0.2	54.8	6.1	-54.6
O=C(Nc1ccc(N2CCCCC2)cc1)c1ccc(F)cc1	17.3	0.332	15.8	5.5	-12.6
O=C(Nc1ccn(Cc2ccccc2F)n1)c1ccc(COc2cc(Cl)ccc2Cl)o1	13.1	-4.91*	7.0	0.9	-6.3
Cc1c(CCO)c(=O)n(-c2ccccc2)n1S(=O)(=O)c1c(Cl)cc(Cl)cc1Cl	17.4	-5.48*	-4.7	0.3	3.5
CC1(c2ccccc2)NC(=O)N(CC(=O)NC(=O)NCc2ccco2)C1=O (centres undefined)	2.6	-0.287	-1.3	-0.5	5.0
Cc1cc(NC(=O)CCSc2nc(-c3ccco3)cc(C(F)(F)F)n2)no1	7.1	-2.07	-18.1	-3.1	15.8
CCN(CC)C(=O)/C(=C\c1ccc(Br)cc1)NC(=O)c1ccccc1OC	27.5	-1.34	-6.5	-2.2	4.4
COc1ccc(CCN2C(=NC(=O)CCC(=O)O)SC3CS(=O)(=O)CC32)cc1 (centres undefined)	-1.2	-0.172	0.7	-6.0	-0.2
COc1ccc(-c2csc(NC(=O)C3CCCCN3S(=O)(=O)c3ccccc3)n2)cc1 (centres undefined)	52.5*	-6.15*	12.0	5.6	-11.6
O=c1c2cc(N3CCOCC3)ccc2[nH]c(=S)n1CCCN1CCCC1	-0.6	·	4.9	12.7	-3.7
O=C(Cc1ccccc1)NCCSCc1ccc(Cl)cc1	11.6	-4.37*	21.4	-3.0	-21.0
O=C(OCC#Cc1c(COC(=O)c2ccccc2)nnn1Cc1ccccc1)c1ccccc1	·	-0.556	·	·	·
CSc1cccc(NC(=O)C2CCCN(S(=O)(=O)c3ccc(F)cc3)C2)c1 (centres undefined)	11.5	-6.31*	36.8	2.8	-36.8
O=C(Nc1ccc(S(=O)(=O)N2CCCCC2)cc1)c1ccccc1Cl	17.5	-2.71	17.9	-11.7	-20.3
COc1ccc(-c2n[nH]c(C)c2-c2ccc(Cl)cc2)c(O)c1OC	50.8*	-0.915	6.2	-0.2	-7.9
CCc1cccc(CC)c1NC(=O)CSc1nc2ccc(N3C(=O)C4C5C=CC(C5)C4C3=O)cc2s1 (centres undefined)	30.1*	-1.33	-23.8	-12.1	22.8
CCc1nc2ccc(C)cc2c(C(=O)NC2CCCCC2C)c1C (centres undefined)	5.0	-0.523	2.3	2.2	1.9
Cc1cccc(C)c1OCc1nnc(SCC(=O)NCCc2ccccc2)o1	·	-5.68*	19.1	·	-19.7
CC(C)NC(=S)Nc1ccc(Oc2ccccc2)cc1	2.1	-4.74*	38.0	-10.9	-38.2
CCOC(=O)N1CCN(C(=O)C2CCCN(S(=O)(=O)c3cccnc3)C2)CC1 (centres undefined)	4.1	-0.0831	·	0.8	·

Screens from PubChem BioAssay.
